Reference: the supplement of paper PMC11732987, “Enantioselective OTUD7B fragment discovery through chemoproteomics screening and high-throughput optimisation” (Communications Chemistry, 2025)

How the values were obtained:
Test in all cases: log2 ratio of Biotin-Ahx-Ub-VS probe labelling (fragment/DMSO); higher = less target engagement (more negative = stronger competition), active = hit call of the paper (q ≤ 0.05, log2 ratio ≤ -1)
Settings in all cases: compound concentration: 200 uM; treatment time: 3 h
[1] = target: T1, USP19 (UniProt O94966)
T1 sequence (whole entry): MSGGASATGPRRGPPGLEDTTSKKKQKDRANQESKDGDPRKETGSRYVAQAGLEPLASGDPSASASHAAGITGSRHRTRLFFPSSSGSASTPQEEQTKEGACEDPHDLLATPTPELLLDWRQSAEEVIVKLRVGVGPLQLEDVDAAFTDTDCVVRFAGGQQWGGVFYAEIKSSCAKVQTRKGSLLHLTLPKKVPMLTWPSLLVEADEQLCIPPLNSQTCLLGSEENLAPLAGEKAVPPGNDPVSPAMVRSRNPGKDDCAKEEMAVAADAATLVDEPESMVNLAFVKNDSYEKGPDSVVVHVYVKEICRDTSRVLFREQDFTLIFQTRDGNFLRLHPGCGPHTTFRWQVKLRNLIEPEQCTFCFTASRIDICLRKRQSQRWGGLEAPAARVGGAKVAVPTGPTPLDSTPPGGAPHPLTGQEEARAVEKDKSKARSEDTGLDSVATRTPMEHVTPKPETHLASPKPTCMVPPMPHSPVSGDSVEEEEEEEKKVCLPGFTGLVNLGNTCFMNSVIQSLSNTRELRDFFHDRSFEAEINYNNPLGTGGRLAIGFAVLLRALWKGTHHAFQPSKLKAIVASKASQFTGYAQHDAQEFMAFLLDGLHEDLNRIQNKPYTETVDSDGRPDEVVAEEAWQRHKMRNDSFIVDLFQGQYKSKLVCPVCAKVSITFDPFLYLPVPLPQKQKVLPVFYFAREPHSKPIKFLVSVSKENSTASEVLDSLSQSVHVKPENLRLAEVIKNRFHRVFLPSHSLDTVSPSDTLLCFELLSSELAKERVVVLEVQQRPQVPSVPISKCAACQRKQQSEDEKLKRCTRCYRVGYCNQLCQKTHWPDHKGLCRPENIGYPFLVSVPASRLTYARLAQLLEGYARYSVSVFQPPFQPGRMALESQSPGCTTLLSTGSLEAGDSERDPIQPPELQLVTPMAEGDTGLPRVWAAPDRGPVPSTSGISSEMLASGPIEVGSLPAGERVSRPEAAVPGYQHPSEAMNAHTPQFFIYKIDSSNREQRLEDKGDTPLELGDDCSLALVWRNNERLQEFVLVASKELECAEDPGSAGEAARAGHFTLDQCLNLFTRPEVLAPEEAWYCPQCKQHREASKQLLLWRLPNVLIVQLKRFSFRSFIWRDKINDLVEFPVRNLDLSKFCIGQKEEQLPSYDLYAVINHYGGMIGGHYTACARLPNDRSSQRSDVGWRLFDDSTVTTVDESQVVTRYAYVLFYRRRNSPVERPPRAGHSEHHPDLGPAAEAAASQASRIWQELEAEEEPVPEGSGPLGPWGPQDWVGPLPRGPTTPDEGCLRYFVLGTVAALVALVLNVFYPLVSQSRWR
How it was run: (§1)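 HEK293T lysate in Tris/CHAPS/IGEPAL buffer with protease inhibitors (495 µg per sample) was given fragment at 200 µM or vehicle for 3 h, in triplicate. It then received Biotin-Ahx-Ub-VS at 0.5 µM final for 1 h. Labelled DUBs were NeutrAvidin-enriched, digested with LysC and trypsin, and run by diaPASEF LC-MS/MS. Values are average log2 fragment/vehicle ratios by unpaired t-test on global-median-normalised Spectronaut quantities of proteins with ≥2 unique peptides.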

[2] = target: T2, USP22 (UniProt Q9UPT9)
T2 sequence (whole entry): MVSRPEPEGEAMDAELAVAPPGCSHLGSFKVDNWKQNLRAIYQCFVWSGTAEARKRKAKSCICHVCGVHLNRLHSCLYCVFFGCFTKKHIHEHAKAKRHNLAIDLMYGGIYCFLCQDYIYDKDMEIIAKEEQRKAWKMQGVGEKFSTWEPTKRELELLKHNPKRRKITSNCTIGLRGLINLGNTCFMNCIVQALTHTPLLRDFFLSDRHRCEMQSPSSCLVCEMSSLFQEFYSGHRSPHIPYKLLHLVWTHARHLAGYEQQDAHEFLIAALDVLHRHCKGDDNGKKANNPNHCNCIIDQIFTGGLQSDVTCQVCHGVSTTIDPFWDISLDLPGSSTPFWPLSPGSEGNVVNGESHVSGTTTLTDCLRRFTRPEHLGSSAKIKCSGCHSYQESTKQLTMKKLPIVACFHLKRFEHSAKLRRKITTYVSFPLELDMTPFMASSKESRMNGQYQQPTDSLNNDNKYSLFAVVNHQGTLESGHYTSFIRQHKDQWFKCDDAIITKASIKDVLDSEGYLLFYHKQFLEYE
How it was run: as §1

[3] = target: USP24 (UniProt Q9UPU5)
How it was run: as §1

[4] = target: T3, USP25 (UniProt Q9UHP3)
T3 sequence (whole entry): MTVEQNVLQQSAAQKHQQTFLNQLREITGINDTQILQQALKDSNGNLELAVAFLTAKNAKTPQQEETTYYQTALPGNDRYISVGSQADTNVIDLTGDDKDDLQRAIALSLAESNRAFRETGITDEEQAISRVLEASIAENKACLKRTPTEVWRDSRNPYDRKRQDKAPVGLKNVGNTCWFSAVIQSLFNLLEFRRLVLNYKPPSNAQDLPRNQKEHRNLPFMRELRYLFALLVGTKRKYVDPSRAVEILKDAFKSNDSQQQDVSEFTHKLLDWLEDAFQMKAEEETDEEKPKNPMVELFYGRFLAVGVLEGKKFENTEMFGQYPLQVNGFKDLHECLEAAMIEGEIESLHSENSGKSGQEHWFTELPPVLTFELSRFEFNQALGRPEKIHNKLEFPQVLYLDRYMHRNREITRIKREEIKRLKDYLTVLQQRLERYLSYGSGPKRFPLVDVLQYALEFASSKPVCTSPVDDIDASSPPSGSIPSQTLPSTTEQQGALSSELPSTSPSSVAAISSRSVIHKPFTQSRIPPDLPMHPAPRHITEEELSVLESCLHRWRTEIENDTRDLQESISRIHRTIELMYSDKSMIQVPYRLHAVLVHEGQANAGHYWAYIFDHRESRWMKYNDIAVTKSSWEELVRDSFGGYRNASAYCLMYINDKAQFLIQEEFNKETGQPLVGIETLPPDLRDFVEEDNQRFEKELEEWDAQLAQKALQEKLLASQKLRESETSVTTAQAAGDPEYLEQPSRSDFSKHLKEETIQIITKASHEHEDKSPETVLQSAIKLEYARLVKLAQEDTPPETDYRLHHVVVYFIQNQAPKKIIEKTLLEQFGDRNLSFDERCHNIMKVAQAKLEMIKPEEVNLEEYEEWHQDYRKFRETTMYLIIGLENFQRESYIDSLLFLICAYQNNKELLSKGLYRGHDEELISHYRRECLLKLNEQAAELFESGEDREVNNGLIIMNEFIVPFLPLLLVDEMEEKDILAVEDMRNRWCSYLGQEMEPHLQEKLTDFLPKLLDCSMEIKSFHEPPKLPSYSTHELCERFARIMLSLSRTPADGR
How it was run: as §1

[5] = target: T4, USP28 (UniProt Q96RU2)
T4 sequence (whole entry): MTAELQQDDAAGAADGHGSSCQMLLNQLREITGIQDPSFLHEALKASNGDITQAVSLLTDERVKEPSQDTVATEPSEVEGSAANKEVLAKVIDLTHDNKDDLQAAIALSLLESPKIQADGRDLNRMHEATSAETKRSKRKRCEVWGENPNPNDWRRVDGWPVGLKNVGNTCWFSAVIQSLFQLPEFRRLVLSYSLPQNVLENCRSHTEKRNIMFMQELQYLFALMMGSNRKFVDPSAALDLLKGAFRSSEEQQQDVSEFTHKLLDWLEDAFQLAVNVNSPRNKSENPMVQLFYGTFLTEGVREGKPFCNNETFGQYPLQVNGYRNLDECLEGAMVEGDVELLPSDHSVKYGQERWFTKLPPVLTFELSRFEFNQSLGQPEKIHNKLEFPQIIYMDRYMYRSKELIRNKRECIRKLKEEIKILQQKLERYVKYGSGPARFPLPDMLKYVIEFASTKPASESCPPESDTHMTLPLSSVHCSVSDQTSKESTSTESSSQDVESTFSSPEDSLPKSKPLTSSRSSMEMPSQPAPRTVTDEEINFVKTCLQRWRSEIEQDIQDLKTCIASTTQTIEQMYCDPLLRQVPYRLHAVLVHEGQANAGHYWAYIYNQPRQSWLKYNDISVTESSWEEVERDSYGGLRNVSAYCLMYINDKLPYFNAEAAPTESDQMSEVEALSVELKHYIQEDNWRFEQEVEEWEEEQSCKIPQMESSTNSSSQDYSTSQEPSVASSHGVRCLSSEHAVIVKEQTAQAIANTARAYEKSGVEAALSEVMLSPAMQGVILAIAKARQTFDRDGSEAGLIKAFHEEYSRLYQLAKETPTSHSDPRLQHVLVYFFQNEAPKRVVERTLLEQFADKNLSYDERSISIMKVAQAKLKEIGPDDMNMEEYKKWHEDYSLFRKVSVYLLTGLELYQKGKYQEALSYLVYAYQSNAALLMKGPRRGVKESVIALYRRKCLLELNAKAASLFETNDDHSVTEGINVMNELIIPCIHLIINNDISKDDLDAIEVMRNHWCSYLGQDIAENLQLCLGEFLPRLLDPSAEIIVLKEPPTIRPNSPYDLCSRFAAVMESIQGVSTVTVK
How it was run: as §1

Measured: log2 ratio of Biotin-Ahx-Ub-VS probe labelling

Sequence of USP24 (Q9UPU5 whole entry): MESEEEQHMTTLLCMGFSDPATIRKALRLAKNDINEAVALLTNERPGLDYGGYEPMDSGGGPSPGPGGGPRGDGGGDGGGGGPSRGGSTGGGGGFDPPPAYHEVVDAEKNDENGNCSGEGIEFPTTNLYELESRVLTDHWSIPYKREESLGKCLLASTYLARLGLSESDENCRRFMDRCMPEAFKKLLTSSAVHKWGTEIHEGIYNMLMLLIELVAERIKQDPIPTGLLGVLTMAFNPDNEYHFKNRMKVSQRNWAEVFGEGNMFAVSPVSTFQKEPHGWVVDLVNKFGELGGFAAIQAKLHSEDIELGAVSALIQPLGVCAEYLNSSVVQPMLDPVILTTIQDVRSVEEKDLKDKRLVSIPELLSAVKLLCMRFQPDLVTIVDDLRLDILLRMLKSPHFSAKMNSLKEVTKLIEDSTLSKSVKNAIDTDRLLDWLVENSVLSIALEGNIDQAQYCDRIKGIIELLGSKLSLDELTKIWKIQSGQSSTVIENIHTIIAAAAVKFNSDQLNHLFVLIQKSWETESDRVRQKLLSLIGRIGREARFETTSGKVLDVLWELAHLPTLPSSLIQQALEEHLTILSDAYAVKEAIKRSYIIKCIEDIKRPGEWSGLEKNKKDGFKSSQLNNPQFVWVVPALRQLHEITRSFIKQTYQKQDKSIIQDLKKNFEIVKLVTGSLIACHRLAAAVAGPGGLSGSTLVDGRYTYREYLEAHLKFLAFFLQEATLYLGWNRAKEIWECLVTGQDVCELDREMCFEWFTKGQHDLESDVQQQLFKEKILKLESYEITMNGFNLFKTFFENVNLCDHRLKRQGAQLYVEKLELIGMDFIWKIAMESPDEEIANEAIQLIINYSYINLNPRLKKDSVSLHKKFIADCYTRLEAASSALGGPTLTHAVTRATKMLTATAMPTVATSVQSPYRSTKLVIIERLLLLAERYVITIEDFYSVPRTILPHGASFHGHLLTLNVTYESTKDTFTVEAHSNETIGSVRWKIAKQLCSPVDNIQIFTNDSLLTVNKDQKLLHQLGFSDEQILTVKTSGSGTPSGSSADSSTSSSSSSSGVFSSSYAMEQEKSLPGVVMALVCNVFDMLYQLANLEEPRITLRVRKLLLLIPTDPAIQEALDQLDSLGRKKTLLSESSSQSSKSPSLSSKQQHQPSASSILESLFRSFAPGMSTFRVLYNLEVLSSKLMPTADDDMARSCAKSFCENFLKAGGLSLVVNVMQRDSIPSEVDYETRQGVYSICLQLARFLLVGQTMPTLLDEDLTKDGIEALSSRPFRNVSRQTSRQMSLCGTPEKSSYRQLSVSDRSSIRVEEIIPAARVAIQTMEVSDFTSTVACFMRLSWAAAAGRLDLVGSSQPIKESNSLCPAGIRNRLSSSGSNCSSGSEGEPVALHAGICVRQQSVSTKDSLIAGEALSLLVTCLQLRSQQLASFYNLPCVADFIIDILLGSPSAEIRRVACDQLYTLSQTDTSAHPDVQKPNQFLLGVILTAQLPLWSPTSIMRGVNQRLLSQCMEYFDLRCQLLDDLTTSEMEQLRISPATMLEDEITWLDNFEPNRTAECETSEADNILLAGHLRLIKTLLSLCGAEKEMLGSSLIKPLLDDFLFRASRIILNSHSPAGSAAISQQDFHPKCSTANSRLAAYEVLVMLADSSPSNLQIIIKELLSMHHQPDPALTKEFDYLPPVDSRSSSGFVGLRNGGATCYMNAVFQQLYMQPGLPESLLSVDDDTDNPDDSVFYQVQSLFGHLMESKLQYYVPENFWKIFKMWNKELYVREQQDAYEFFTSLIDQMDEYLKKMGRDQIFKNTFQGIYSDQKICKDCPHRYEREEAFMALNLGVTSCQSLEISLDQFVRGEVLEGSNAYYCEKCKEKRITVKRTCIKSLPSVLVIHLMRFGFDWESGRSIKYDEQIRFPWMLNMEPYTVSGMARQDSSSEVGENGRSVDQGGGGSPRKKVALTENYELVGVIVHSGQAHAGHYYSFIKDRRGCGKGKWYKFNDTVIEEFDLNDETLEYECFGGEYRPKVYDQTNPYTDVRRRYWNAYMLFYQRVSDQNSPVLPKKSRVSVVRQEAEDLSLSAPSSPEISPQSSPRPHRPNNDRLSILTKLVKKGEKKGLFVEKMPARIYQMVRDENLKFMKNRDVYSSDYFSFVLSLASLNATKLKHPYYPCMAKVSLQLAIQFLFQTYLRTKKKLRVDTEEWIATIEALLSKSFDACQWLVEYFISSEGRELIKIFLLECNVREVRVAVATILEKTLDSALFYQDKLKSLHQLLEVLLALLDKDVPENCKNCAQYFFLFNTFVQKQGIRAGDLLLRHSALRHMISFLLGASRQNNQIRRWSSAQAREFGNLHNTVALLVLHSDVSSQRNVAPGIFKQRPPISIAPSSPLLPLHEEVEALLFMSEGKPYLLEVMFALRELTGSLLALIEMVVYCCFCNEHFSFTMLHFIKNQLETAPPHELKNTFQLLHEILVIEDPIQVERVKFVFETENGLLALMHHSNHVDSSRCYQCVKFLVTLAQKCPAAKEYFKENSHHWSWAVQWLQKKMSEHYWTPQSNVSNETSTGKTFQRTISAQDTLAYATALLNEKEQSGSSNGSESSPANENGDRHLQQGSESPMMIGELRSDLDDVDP

O=C(CCl)N1CCOCCC1c1ccccc1 (stereo not given)
inactive: [1] -0.132 | [2] 0.147 | [3] -0.633 | [4] 0.0233 | [5] -0.12
